In article PMC10812921, “Transcriptional Coactivator BOB1 (OBF1, OCA-B) Modulates the Specificity of DNA Recognition by the POU-Domain Factors OCT1 and OCT2 in a Monomeric Configuration”:

How the values were obtained:
POU1 (OCT1 POU domain) = POU1 (OCT1 POU domain) (human, UniProt P14859 260-458); experiment: EMSA-SELEX-seq; no BOB1; 20 mM Tris-HCl pH 7.6, 140 mM NaCl, 10% glycerol, 0.5 mM EDTA, 0.05% Triton X-100, 0.1 mg/mL BSA, 0.1 mg/mL poly(dI-dC), 5 mM DTT, room temperature, 20 min; high values mean tight binding; details: protein: recombinant; dsDNA, one strand shown
Sequence of POU1 (OCT1 POU domain) (P14859 260-458): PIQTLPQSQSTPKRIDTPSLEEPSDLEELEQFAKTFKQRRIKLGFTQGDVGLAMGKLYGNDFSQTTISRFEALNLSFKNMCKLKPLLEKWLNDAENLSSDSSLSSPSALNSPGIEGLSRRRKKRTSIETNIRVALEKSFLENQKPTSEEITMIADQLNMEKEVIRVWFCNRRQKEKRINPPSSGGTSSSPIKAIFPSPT
Method in brief: (§1)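 Tagged POU-domain proteins were produced in E. coli BL21, purified under denaturing conditions and renatured before use. They were mixed at 30 ng with 300 ng of a PCR-amplified double-stranded random 35-nt library, with or without 28 ng coactivator protein, in 20 μL Tris–HCl pH 7.6 binding buffer, incubating 20 min at RT. Complexes cut from native 6% PAGE were eluted and PCR-amplified over four rounds, then sequenced by Illumina, with binding preference taken as the percentage of sequenced 8-mers matching a motif pattern.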

POU2 (OCT2 POU domain) = molecular target: T1, POU2 (OCT2 POU domain) (human, UniProt P09086 175-386); experiment: as above; details: protein: recombinant; dsDNA, one strand shown
T1 sequence: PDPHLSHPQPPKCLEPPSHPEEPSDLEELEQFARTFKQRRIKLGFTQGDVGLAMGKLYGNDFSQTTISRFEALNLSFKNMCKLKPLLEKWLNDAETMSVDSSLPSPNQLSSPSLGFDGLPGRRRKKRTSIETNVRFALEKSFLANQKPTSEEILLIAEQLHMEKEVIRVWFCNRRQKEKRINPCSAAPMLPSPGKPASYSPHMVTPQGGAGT
Method in brief: as §1

[1] = molecular target: POU1 (OCT1 POU domain);BOB1 (OBF1, OCA-B) (human;human, UniProt P14859;Q16633 260-458;1-256, |); experiment: EMSA-SELEX-seq; with BOB1 (ternary complex band); 20 mM Tris-HCl pH 7.6, 140 mM NaCl, 10% glycerol, 0.5 mM EDTA, 0.05% Triton X-100, 0.1 mg/mL BSA, 0.1 mg/mL poly(dI-dC), 5 mM DTT, room temperature, 20 min; high values mean tight binding; details: protein: recombinant;recombinant; copies: 1;1; dsDNA, one strand shown
Method in brief: as §1

[2] = molecular target: T2, POU2 (OCT2 POU domain);BOB1 (OBF1, OCA-B) (human;human, UniProt P09086;Q16633 175-386;1-256, |); experiment: as above; details: protein: recombinant;recombinant; copies: 1;1; dsDNA, one strand shown
T2 sequence 1: T1 sequence
T2 sequence 2: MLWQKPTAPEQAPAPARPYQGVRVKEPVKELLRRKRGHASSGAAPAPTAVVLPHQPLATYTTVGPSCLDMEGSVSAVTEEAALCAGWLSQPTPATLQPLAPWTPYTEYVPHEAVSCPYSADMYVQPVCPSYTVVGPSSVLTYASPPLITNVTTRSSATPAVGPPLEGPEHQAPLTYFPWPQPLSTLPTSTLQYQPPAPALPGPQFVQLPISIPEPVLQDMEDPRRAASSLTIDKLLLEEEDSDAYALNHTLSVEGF
Method in brief: as §1

Sequence | binding signal (POU1 (OCT1 POU domain)) | binding signal (POU2 (OCT2 POU domain)) | binding signal [1] | binding signal [2]
ACGTGAAT | 0.0732 % of ANNNNAAN 8-mers | 0.107 % of ANNNNAAN 8-mers | 0.0558 % of ANNNNAAN 8-mers | 0.0784 % of ANNNNAAN 8-mers
AGAATAAA | 0.161 % of ANNNNAAN 8-mers | 0.182 % of ANNNNAAN 8-mers | 0.0757 % of ANNNNAAN 8-mers | 0.0892 % of ANNNNAAN 8-mers
AGTTGAAC | 0.0259 % of ANNNNAAN 8-mers | 0.0253 % of ANNNNAAN 8-mers | 0.0258 % of ANNNNAAN 8-mers | 0.0338 % of ANNNNAAN 8-mers
ATCCGAAA | 0.0305 % of ANNNNAAN 8-mers | 0.0374 % of ANNNNAAN 8-mers | 0.0308 % of ANNNNAAN 8-mers | 0.0338 % of ANNNNAAN 8-mers
AGATTAAG | 0.0656 % of ANNNNAAN 8-mers | 0.088 % of ANNNNAAN 8-mers | 0.0581 % of ANNNNAAN 8-mers | 0.0619 % of ANNNNAAN 8-mers
ACGATAAC | 0.0252 % of ANNNNAAN 8-mers | 0.0293 % of ANNNNAAN 8-mers | 0.0191 % of ANNNNAAN 8-mers | 0.0264 % of ANNNNAAN 8-mers
AATAGAAG | 0.0534 % of ANNNNAAN 8-mers | 0.0587 % of ANNNNAAN 8-mers | 0.0558 % of ANNNNAAN 8-mers | 0.057 % of ANNNNAAN 8-mers
AAGCCAAT | 0.0282 % of ANNNNAAN 8-mers | 0.0247 % of ANNNNAAN 8-mers | 0.0261 % of ANNNNAAN 8-mers | 0.0272 % of ANNNNAAN 8-mers
ATGTTAAG | 0.128 % of ANNNNAAN 8-mers | 0.146 % of ANNNNAAN 8-mers | 0.0835 % of ANNNNAAN 8-mers | 0.0966 % of ANNNNAAN 8-mers
ATGAAAAT | 0.373 % of ANNNNAAN 8-mers | 0.304 % of ANNNNAAN 8-mers | 0.619 % of ANNNNAAN 8-mers | 0.518 % of ANNNNAAN 8-mers
ATTCAAAT | 1.58 % of ANNNNAAN 8-mers | 1.29 % of ANNNNAAN 8-mers | 1.57 % of ANNNNAAN 8-mers | 1.95 % of ANNNNAAN 8-mers
AGTGTAAT | 0.085 % of ANNNNAAN 8-mers | 0.104 % of ANNNNAAN 8-mers | 0.0679 % of ANNNNAAN 8-mers | 0.0867 % of ANNNNAAN 8-mers
ACTTTAAT | 0.0824 % of ANNNNAAN 8-mers | 0.103 % of ANNNNAAN 8-mers | 0.0558 % of ANNNNAAN 8-mers | 0.066 % of ANNNNAAN 8-mers
ACAGTAAT | 0.0614 % of ANNNNAAN 8-mers | 0.0725 % of ANNNNAAN 8-mers | 0.0406 % of ANNNNAAN 8-mers | 0.0553 % of ANNNNAAN 8-mers
ATATTAAC | 0.151 % of ANNNNAAN 8-mers | 0.189 % of ANNNNAAN 8-mers | 0.0667 % of ANNNNAAN 8-mers | 0.0751 % of ANNNNAAN 8-mers
AGTGGAAG | 0.0324 % of ANNNNAAN 8-mers | 0.0357 % of ANNNNAAN 8-mers | 0.0414 % of ANNNNAAN 8-mers | 0.0405 % of ANNNNAAN 8-mers
AGTCGAAA | 0.0431 % of ANNNNAAN 8-mers | 0.0414 % of ANNNNAAN 8-mers | 0.0324 % of ANNNNAAN 8-mers | 0.0322 % of ANNNNAAN 8-mers
ACACAAAC | 0.0236 % of ANNNNAAN 8-mers | 0.019 % of ANNNNAAN 8-mers | 0.0398 % of ANNNNAAN 8-mers | 0.0297 % of ANNNNAAN 8-mers
ACAACAAC | 0.0187 % of ANNNNAAN 8-mers | 0.0104 % of ANNNNAAN 8-mers | 0.0133 % of ANNNNAAN 8-mers | 0.0124 % of ANNNNAAN 8-mers
ATCCAAAT | 0.131 % of ANNNNAAN 8-mers | 0.11 % of ANNNNAAN 8-mers | 0.209 % of ANNNNAAN 8-mers | 0.133 % of ANNNNAAN 8-mers
ATGTCAAG | 0.0378 % of ANNNNAAN 8-mers | 0.0535 % of ANNNNAAN 8-mers | 0.0406 % of ANNNNAAN 8-mers | 0.052 % of ANNNNAAN 8-mers
AGGCTAAA | 0.0381 % of ANNNNAAN 8-mers | 0.0414 % of ANNNNAAN 8-mers | 0.0363 % of ANNNNAAN 8-mers | 0.0454 % of ANNNNAAN 8-mers
ATAGAAAT | 0.0782 % of ANNNNAAN 8-mers | 0.0961 % of ANNNNAAN 8-mers | 0.0878 % of ANNNNAAN 8-mers | 0.0892 % of ANNNNAAN 8-mers
ACGCGAAC | 0.0103 % of ANNNNAAN 8-mers | 0.0121 % of ANNNNAAN 8-mers | 0.0109 % of ANNNNAAN 8-mers | 0.0165 % of ANNNNAAN 8-mers
AATAAAAT | 0.214 % of ANNNNAAN 8-mers | 0.214 % of ANNNNAAN 8-mers | 0.185 % of ANNNNAAN 8-mers | 0.164 % of ANNNNAAN 8-mers
AGACTAAT | 0.0744 % of ANNNNAAN 8-mers | 0.102 % of ANNNNAAN 8-mers | 0.0507 % of ANNNNAAN 8-mers | 0.066 % of ANNNNAAN 8-mers
ATTTCAAT | 0.238 % of ANNNNAAN 8-mers | 0.268 % of ANNNNAAN 8-mers | 0.174 % of ANNNNAAN 8-mers | 0.142 % of ANNNNAAN 8-mers
AGGCGAAT | 0.0618 % of ANNNNAAN 8-mers | 0.069 % of ANNNNAAN 8-mers | 0.0593 % of ANNNNAAN 8-mers | 0.0743 % of ANNNNAAN 8-mers
ATACTAAT | 0.17 % of ANNNNAAN 8-mers | 0.182 % of ANNNNAAN 8-mers | 0.0745 % of ANNNNAAN 8-mers | 0.11 % of ANNNNAAN 8-mers
AACCGAAC | 0.013 % of ANNNNAAN 8-mers | 0.0173 % of ANNNNAAN 8-mers | 0.0117 % of ANNNNAAN 8-mers | 0.0198 % of ANNNNAAN 8-mers
